Results filed as inconclusive are left out. Active and inactive are the calls of the source. The call rests on the fitted dose curve; in most records, active means well fitted inhibition curve with a large enough effect; inconclusive means small, poorly fitted or top-dose-only effect; inactive means no such curve, though single readings can be large or run the other way.
Test: NS1 protein of Zika virus - qHTS assay to identify small molecule inhibitors in human HEK 293 cells (AID 1347053); further: nearly all actives have a fitted effect of over 55% in size;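 on activity change, negative = inhibition: plate controls were infected untreated cells for no effect and uninfected cells for full effect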
Conditions: HEK293 ZIKV MR766 infection, NS1 TR-FRET, 24 h; series mostly up to 46.1 µM; activity change, negative = inhibition: at the top concentration
Outline: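 TR-FRET signal from two anti-ZIKV NS1 antibodies quantified NS1 in HEK 293 cells 24 h after MR766 infection at MOI = 0.5; compounds were added 1 h before virus. Uninfected cells and infected cells defined the NS1 normalization range.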
Potency means the concentration at half of the fitted maximal effect.

| Compound | activity change, negative = inhibition | Potency |
| --- | --- | --- |
| CON=C(C(=O)N[C@@H]1C(=O)N2C(C(=O)O)=C(CSC(=O)c3ccco3)CS[C@H]12)c1csc(N)n1 | 1.77% (inactive) |  |
| COc1cc2c(Nc3ccc(Cl)c(Cl)c3F)ncnc2cc1OCC1C[C@@H]2CN(C)C[C@H]2C1 | 2.74% (inactive) |  |
| CCn1c(=O)c2c(nc(C=Cc3ccc(OC)c(OC)c3)n2C)n(CC)c1=O | 18.6% (inactive) |  |
| CC[C@H]1OC(=O)[C@H](C)[C@@H](O[C@H]2C[C@@](C)(OC)[C@@H](O)[C@H](C)O2)[C@H](C)[C@@H](O[C@@H]2O[C@@H](C)C[C@H](N(C)C)[C@@H]2O)[C@](C)(O)C[C@@H](C)C(=O)[C@H](C)[C@@H](O)[C@]1(C)O | -0.529% (inactive) |  |
| Cc1nc(NC(=O)N2CCC[C@@H]2C(N)=O)sc1-c1ccnc(C(C)(C)C(F)(F)F)c1 | -14.1% (inactive) |  |
| C#Cc1cccc(Nc2ncnc3cc(OCCOC)c(OCCO)cc23)c1 | 2.5% (inactive) |  |
| O=C(Nc1ccc(Oc2ccnc3[nH]ccc23)c(F)c1)c1cccn(-c2ccc(F)cc2)c1=O | 4.75% (inactive) |  |
| O=C(O)C[C@H](O)C[C@H](O)C=Cc1c(C2CC2)nc2ccccc2c1-c1ccc(F)cc1 | 7.88% (inactive) |  |
| COC[C@H](NC(=O)c1cnc(C)s1)C(=O)N[C@@H](COC)C(=O)N[C@@H](Cc1ccccc1)C(=O)[C@@]1(C)CO1 |  | 1.18 µM (active) |
| Cc1ccc([N+](=O)[O-])cc1S(=O)(=O)N(C)N=Cc1cnc2ccc(Br)cn12 |  | 0.118 µM (active) |
| COc1cc(C=CC(=O)CC(=O)C=Cc2ccc(O)c(OC)c2)ccc1O |  | 19.1 µM (active) |
| OC[C@@H](O)[C@@H](O)[C@H](O)[C@@H](O)CO | -4.78% (inactive) |  |
| CC(C)N1[N]C(=C2C=c3cc(O)ccc3=N2)c2c(N)ncnc21 |  | 4.69 µM (active) |
| O=C(O)[C@H](CC(=O)N1C[C@@H]2CCCC[C@H]2C1)Cc1ccccc1 | -0.347% (inactive) |  |
| COC(=O)[C@H](CCCN=C(N)N)NS(=O)(=O)c1ccc(C)cc1 | 3.35% (inactive) |  |
| CC(C)(O)[C@H]1CC[C@@](C)([C@H]2[C@@H](O)C[C@@]3(C)[C@@H]4C[C@H](O[C@@H]5O[C@H](CO)[C@@H](O)[C@H](O)[C@@H]5O)[C@H]5C(C)(C)[C@@H](O[C@@H]6OC[C@@H](O)[C@H](O)[C@@H]6O)CC[C@@]56C[C@@]46CC[C@]23C)O1 | 12.9% (inactive) |  |
| C#C[C@]1(O)CC[C@@H]2[C@@H]3CCC4=CC(=O)CC[C@@H]4[C@H]3CC[C@@]21CC | -4.2% (inactive) |  |

| Compound | activity change, negative = inhibition | Potency |
| --- | --- | --- |
| C[C@@H](Cc1cc2c(c(C(N)=O)c1)N(CCCO)CC2)NCCOc1ccccc1OCC(F)(F)F | -2.9% (inactive) |  |
| C=C(C)[C@@H]1CC[C@]2(C(=O)O)CC[C@]3(C)[C@H](CC[C@@H]4[C@@]5(C)CC[C@H](O)C(C)(C)[C@@H]5CC[C@]43C)[C@@H]12 | 2.19% (inactive) |  |
| O=C(O)C(=O)Nc1cccc(C2=NN=N[N]2)c1 | 1.18% (inactive) |  |
| C#CCC(Cc1cnc2nc(N)nc(N)c2n1)c1ccc(C(=O)N[C@@H](CCC(=O)O)C(=O)O)cc1 (some centres undefined) |  | 0.132 µM (active) |
| O=c1ccn([C@@H]2O[C@H](CO)[C@H](O)[C@@H]2F)c(=O)[nH]1 | 2.17% (inactive) |  |
| CC(C(C)N1CC(=O)NC(=O)C1)N1CC(=O)NC(=O)C1 (centres undefined) | 4.09% (inactive) |  |
| O=C1c2c(O)cccc2[C@@H]([C@@H]2O[C@H](CO)[C@@H](O)[C@H](O)[C@H]2O)c2cc(CO)cc(O)c21 | 1.06% (inactive) |  |
| O=C1CSC(=O)N1C(CCc1ccncc1)COc1ccc(-c2cccc([N+](=O)[O-])c2)cc1 (centres undefined) | -4.9% (inactive) |  |
| CCCCCCCCCCCCc1ccc(S(=O)(=O)Nc2nncs2)cc1 | 2.2% (inactive) |  |
| CC(C)n1cnc2c(NCCc3ccc(O)cc3)nc(-c3csc4ccccc34)nc21 |  | 26.4 µM (active) |
| OCc1ccccc1O[C@@H]1O[C@H](CO)[C@H](O)[C@H](O)[C@H]1O | 11.9% (inactive) |  |
| c1cncc(CN2CCC(n3ncc4c(N5CCOCC5)nc(-c5ccc6[nH]ccc6c5)nc43)CC2)c1 |  | 14.8 µM (active) |
| C=C1CCC2[C@](C)(CO)C(O)CC[C@]2(C)C1CC=C1C(=O)OCC1O (some centres undefined) | 6.47% [at 92.8 µM] (inactive) |  |
| C[C@H](CCC(=O)O)[C@H]1CC[C@H]2[C@@H]3[C@H](O)C[C@@H]4C[C@H](O)CC[C@]4(C)[C@@H]3CC[C@]12C | -3.83% (inactive) |  |
| O=C(O)CCCCC(CCSCc1ccccc1)SCc1ccccc1 (centres undefined) | 8.15% (inactive) |  |
| C[C@@]12C[C@@]3(O)O[C@@H](O1)[C@]1(COC(=O)c4ccccc4)[C@@H]3C[C@@]12O[C@@H]1O[C@H](CO)[C@@H](O)[C@H](O)[C@@H]1O | -2.67% (inactive) |  |
| CON=C(C(=O)N[C@@H]1C(=O)N2C(C(=O)O)=C(Cn3ccc(=N)n3CCO)CS[C@H]12)c1csc(N)n1 | -1.27% (inactive) |  |

— PubChem BioAssay (NCATS)
